# Assay outcomes (PubChem BioAssay)
# Mtb betalactam: beta-lactam sensitization of Mtb H37Rv; M. tuberculosis H37Rv growth with meropenem, percent inhibition; inhibition, % at 25 µM; 0.27% of 330,000 active; call rule not given here;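 note: growth measured after seven days incubation then overnight dye step; 0% = bacteria only wells and 100% = bacteria with antibiotic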
# GDH-TPI counter-1: inhibits GDH-TPI coupling enzymes, artifact for Mtb FBA screen; inhibition, % at 4.8 µM; 1.2% of 360,000 active; AID 588335; GDH-TPI coupled enzyme counterscreen, NADH absorbance; in the data active = inhibition above about 30%;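 note: 0% = DMSO wells and 100% = wells lacking the enzyme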
# Mtb FBA inh: inhibits M. tuberculosis FBA enzyme; purified M. tuberculosis FBA, fluorescence read-out; AID 588726; inhibition, % at 1 µM; 2.3% of 360,000 active; P9WQA3;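 note: 0% = vehicle and 100% = reference inhibitor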
# Mtb UGM inh: blocks M. tuberculosis UGM enzyme; inhibition, % at 10 µM; AID 504406; purified UGM, fluorescence polarization probe displacement; 0.06% of 320,000 active; P9WIQ1; in the data active = inhibition above about 10%, passing the limit was not always enough
# Target sequence (P9WIQ1 whole entry, looked up): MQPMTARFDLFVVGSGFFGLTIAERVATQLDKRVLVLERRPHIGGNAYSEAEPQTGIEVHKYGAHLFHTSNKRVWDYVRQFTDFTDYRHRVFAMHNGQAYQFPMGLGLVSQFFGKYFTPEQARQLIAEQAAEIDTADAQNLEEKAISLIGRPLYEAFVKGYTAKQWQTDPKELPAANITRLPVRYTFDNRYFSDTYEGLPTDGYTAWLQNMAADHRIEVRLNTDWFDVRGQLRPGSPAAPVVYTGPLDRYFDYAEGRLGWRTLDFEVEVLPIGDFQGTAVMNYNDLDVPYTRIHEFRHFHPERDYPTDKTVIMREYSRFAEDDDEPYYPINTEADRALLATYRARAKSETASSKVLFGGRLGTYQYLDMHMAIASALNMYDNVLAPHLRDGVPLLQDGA
# RecA splice inh: blocks M. tuberculosis RecA intein splicing. P9WHJ3. AID 2221. 0.75% of 290,000 active. cell-free RecA intein splicing, fluorescence. inhibition, % (concentration not given with the values); in the data active = inhibition above about 30%;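 note: 0% = vehicle wells and 100% = reference inhibitor control wells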
# Rv3671c inh: inhibitors of M. tuberculosis serine protease Rv3671c; inhibition, % at 5.96 µM; P9WHR9; 0.048% of 320,000 active; in the data active = inhibition above about 38%;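 note: extracellular domain of Rv3671c used as enzyme; 0% = enzyme with DMSO and 100% = no enzyme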
# Mtb FBA confirm: Mtb FBA inhibition, confirmed. AID 651616. inhibition, % at 1 µM. 78% of 5,600 active. purified M. tuberculosis FBA, fluorescence read-out. shares compounds with Mtb FBA inh;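 note: 0% = vehicle wells and 100% = reference inhibitor wells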
# GDH-TPI counter-2: counter-screen for M. tuberculosis FBA inhibitors: GDH-TPI coupled enzyme inhibition; shares compounds with Mtb FBA inh; GDH-TPI coupled enzyme counterscreen, fluorescence; inhibition, % at 1 µM; 81% of 5,600 active; AID 652141; in the data active = inhibition above about 10%
# GDH-TPI DR: GDH-TPI dose response counter-screen for Mtb FBA | GDH-TPI coupled enzyme assay, fluorescence, artifact counterscreen | IC50, µM | 79% of 170 active | shares compounds with Mtb FBA inh; call rule not given here
# Active calls of the source: *; ? = inconclusive; nt = no result shown; + = active, no number. The list is not random: actives were taken first. Their share in the collection is about 4%. Cut-off read from the data, not from the text of the source, unless noted: active = inhibition above about 27%; inactive = the rest.
SMILES,Mtb betalactam,GDH-TPI counter-1,Mtb FBA inh,Mtb UGM inh,RecA splice inh,Rv3671c inh,Mtb FBA confirm,GDH-TPI counter-2,others
CCn1c(SCC(=O)Nc2cccc(S(=O)(=O)N(C)c3ccccc3)c2)nnc1C1CC1,4,10,3,-2,nt,1,nt,nt,
CN1CC=C2C(C#N)=C(N)C(C#N)(C#N)C(c3ccsc3)C2C1 (stereo not given),8,8,30*,4,-57,10,79*,65*,
OC[C@@H]1[C@@H](c2ccc(Cl)cc2)C(c2ccccc2)=NN1c1ccccc1,nt,11,54*,nt,nt,nt,110*,78*,
CCCn1c(-c2ccc(OC)cc2)nc2c(=O)n(C)c(=O)[nH]c21,-7,-2,71*,1,-1,4,1,-9,
CCOC(=O)c1[nH]c2cc3c(cc2c1NC(=O)CN1CCc2ccccc2C1)OCO3,-10,23,81*,-1,0,-7,12,6,GDH-TPI DR=1.3*
O=C(N/N=C/c1cc2c(cc1[N+](=O)[O-])OCO2)c1ccc2c(c1)OCO2,2,-4,0,-3,-4,0,nt,nt,
CCCc1cc(=O)oc2cc(C)cc(OC(C)C(=O)NCCN3CCOCC3)c12 (stereo not given),-5,13,61*,1,-2,-7,54*,43*,
CC(=O)[C@@]1(O)CC[C@H]2[C@@H]3CCC4=CC(=O)CC[C@]4(C)[C@H]3CC[C@@]21C,3,3,-1,-1,1,-4,nt,nt,
COc1cc(OC)c(C(=O)Nc2cccc3ccccc23)cc1OC,nt,10,-1,-1,-2,0,nt,nt,
NC(Cc1ccc(F)cc1)c1csc(Nc2nccc(C(F)(F)F)n2)n1 (stereo not given),nt,-4,-1,nt,nt,nt,nt,nt,
Cc1cc2c(SCc3ccccc3Cl)nc(N)nc2nc1C,nt,6,86*,nt,nt,nt,19,1,GDH-TPI DR=1.3*
Cn1c(=O)c2cc(NC(=S)NCc3ccccc3F)ccc2n1C,nt,8,57*,nt,nt,nt,18,12*,
N#Cc1c(N)n(CCOC(=O)c2cccc(Br)c2)c2nc3ccccc3nc12,-6,6,45*,3,-13,-9,50*,34*,
CC(OC(=O)c1ccccc1NCCO)C(=O)NC1CCCCC1C (stereo not given),3,4,96*,0,-6,4,1,-4,
CC(=O)c1ccccc1C(=O)N1CCCC(C(=O)c2ccc(C(F)(F)F)cc2)C1 (stereo not given),-6,0,5,0,-3,3,nt,nt,
CC1(C)Cc2c(C#N)c(N3CCN(C(=O)c4ccco4)CC3)nc(Cc3ccccc3)c2CO1,83,7,2,1,23,-3,nt,nt,
O=C(NCc1ccco1)c1nn2c(C(F)(F)F)cc(-c3cccs3)nc2c1Br,-7,1,-2,-1,-3,-9,nt,nt,
CC1CCN(C(=O)COC(=O)c2ccccc2NCCO)CC1,nt,14,92*,nt,nt,nt,131*,112*,
COc1ccc(NC(=O)C2CCN(C(=O)Nc3ccccc3)CC2)cc1S(=O)(=O)N(C)C,-5,-1,-3,2,nt,2,nt,nt,
CCOC(=O)C1=C(c2ccccc2)OC(N)=C(C#N)C1c1cccnc1 (stereo not given),-6,20,23,0,-1,11,nt,nt,
COC(=O)Cc1[nH]n(-c2ccccc2)c(=O)c1C(C)=Nc1ccccc1,2,2,3,6,4,3,nt,nt,
Cc1csc(SCC(=O)N(C)CC(=O)Nc2ccc(F)cc2)n1,0,-6,28*,3,0,1,29*,13*,
CC(C)C1OC2(C)OC(=N)C1(C#N)C(C#N)(C#N)C2c1ccccc1 (stereo not given),2,6,50*,3,-224,-7,94*,82*,
CC(=O)c1ccccc1C(=O)N1CCC(n2nccc2NC(=O)C2CC2)CC1,-2,9,0,-4,-2,nt,nt,nt,
Cc1c(C(=O)NCc2ccc([N+](=O)[O-])cc2)sc(=O)n1Cc1ccc(-c2ccccc2)cc1,nt,20,6,nt,nt,nt,nt,nt,
SMILES,Mtb betalactam,GDH-TPI counter-1,Mtb FBA inh,Mtb UGM inh,RecA splice inh,Rv3671c inh,Mtb FBA confirm,GDH-TPI counter-2,others
COc1ccc(OC)c(NC(=O)CSc2ccc3nnc(-c4ccccn4)n3n2)c1,5,10,3,-3,2,6,nt,nt,
CCOc1ccccc1NC(=O)CSc1nnc(CNC(=O)c2c(F)cccc2Cl)o1,-10,0,2,-3,3,-8,nt,nt,
CCCCNC(=O)c1cc2cc(CC)ccc2[nH]1,0,11,31*,-2,0,-8,79*,65*,
Cc1ccccc1C(=O)N1CCC(C(=O)Nc2cc(C(F)(F)F)ccc2N2CCCC2)CC1,7,-1,1,-1,4,2,nt,nt,
Cc1ccc(-n2c(N)c(C(=O)Nc3c(C)n(C)n(-c4ccccc4)c3=O)c3nc4ccccc4nc32)cc1,63,9,4,0,-1,3,nt,nt,
COc1cc(/C=N/NC(=O)c2cc(C)oc2C)ccc1O,-3,24,-3,3,-5,5,nt,nt,
CCc1ccc(CN2CCC(C(=O)Nc3ccc(Oc4ccccc4)nc3)CC2)o1,66,8,1,-2,1,5,nt,nt,
Cc1ccc(-c2cc(C(=O)NCCCN3CCCC3)c3ccccc3n2)cc1C,7,10,35*,-3,-4,-6,95*,57*,
CCN(CC)c1ccc2cc(-c3nnc(-c4ccccc4)o3)c(=O)oc2c1,6,-4,34*,?,-28,-3,146*,105*,
Cc1cc(C)nc(SCC(=O)c2ccc(O)c(O)c2)n1,-2,7,5,1,-3,-2,nt,nt,
Nc1nc(-c2ccc3c(c2)CCCC3)cs1,-12,5,12,0,nt,-2,nt,nt,
Cc1ccc(NC2=CC(=O)C(=O)c3ccccc32)c(C)c1,27,10,-2,1,nt,-105,nt,nt,
COc1cccc(CNS(=O)(=O)c2ccc3c(c2)C(C)(C)C(=O)N3C)c1,-2,6,3,0,2,10,nt,nt,
COc1ccccc1-c1nc2ccccc2nc1-c1ccccc1OC,1,11,28*,-1,5,-3,166*,140*,
Cc1ccc(C)c(OCCC(=O)OCc2csc(CC(=O)Nc3ccccc3C)n2)c1,nt,-5,-2,nt,nt,nt,nt,nt,
COc1cc(/C=N/Nc2cc(C)nc(N)n2)ccc1O,4,19,-1,1,-2,2,nt,nt,
CCc1cc(=O)oc2cc(C)cc(OC(C)C(=O)NCc3ccncc3)c12 (stereo not given),7,3,84*,1,1,1,0,-5,
CCNC(=O)C1CCCN(C(=O)c2ccc(OC(F)F)cc2)CC1 (stereo not given),nt,-8,-1,nt,nt,nt,nt,nt,
COc1ccc(Cn2c(/C=C/c3ccccc3)nc3ccccc32)cc1,19,15,48*,0,10,-8,169*,138*,
NC(=O)CC1C(=O)N(c2ccccc2)C(=S)N1NC(=O)c1ccccc1 (stereo not given),1,16,-1,-3,0,nt,nt,nt,
